Not all results are given here.
LmPK act: activators of Leishmania mexicana pyruvate kinase; Q27686; activity change, negative = inhibition, % at 57.5 µM; purified LmPK, Kinase-Glo ATP luminescence, 1 h; AID 1722; 290,000 tested, under 10 active; calls by dose curve
Target sequence (Q27686 whole entry, looked up): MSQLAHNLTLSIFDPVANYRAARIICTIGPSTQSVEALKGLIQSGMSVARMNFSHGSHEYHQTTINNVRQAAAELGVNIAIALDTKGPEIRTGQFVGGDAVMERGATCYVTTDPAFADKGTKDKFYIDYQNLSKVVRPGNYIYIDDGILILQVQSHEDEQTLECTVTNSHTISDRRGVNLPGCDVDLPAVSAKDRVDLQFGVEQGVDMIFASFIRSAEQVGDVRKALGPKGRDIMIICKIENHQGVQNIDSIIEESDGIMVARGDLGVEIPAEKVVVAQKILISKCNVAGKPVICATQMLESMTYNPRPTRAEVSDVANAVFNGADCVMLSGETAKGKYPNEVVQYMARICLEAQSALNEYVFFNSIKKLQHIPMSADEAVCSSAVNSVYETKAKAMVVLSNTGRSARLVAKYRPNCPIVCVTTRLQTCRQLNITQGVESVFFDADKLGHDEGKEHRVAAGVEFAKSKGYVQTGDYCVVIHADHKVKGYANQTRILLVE
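Purified L. mexicana pyruvate kinase (0.1 nM) with 0.5 mM PEP and 0.1 mM ADP in pH 7.2 imidazole buffer, 1 h at RT. ATP formed measured by Kinase-Glo luminescence; normalized to uninhibited and no-enzyme wells.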
* = called active by the depositor.

SMILES | LmPK act
CCSc1nn2c(=O)c3ccccc3nc2s1 | -35
COc1ccc(C2CC(C)(c3ccc(OC)cc3OC)Nc3ccccc3N2)c(OC)c1 (stereo not drawn) | -37
COc1ccc(-c2n[nH]c(=S)n2-c2ccccc2C)cc1OC | -32
N/C(=N\OC(=O)C1CCCCC1)c1ccccn1 | -64
CC(C)(C)C1=CC=C(C(C)(C)C)C(=O)C1=O | -68
C=CCn1c(-c2cc3cccc(OC)c3o2)n[nH]c1=S | -50
S=c1[nH]nc(C23CC4CC(CC(C4)C2)C3)n1Cc1ccco1 | -34
COc1ccccc1N1C(=O)C=C(Sc2nc(C)cc(C)n2)C1=O | -59
COc1cc(O)oc1C=Nc1ccc(C(=O)O)cc1 | -62
CSc1nc(=S)c2[nH]c(=S)[nH]c2[nH]1 | -31
CC(=O)Oc1ccc2cc(-c3ccccc3)c(=O)oc2c1 | -49
CC(=O)Nc1ccc(S(=O)(=O)NNc2ccc([N+](=O)[O-])cc2)cc1 | -38
CSCc1ccc(C(=O)Nc2ccc(C(N)=O)cc2)cc1 | -33
CCn1c(-c2cc3c(C(F)(F)F)nn(C)c3s2)n[nH]c1=S | -42
COC(CNC(=O)CCc1c(C)nc2c(-c3ccccc3)c(C)nn2c1C)OC | 2
CC(C)CCC(CC(C)O)c1n[nH]c(=S)n1-c1ccccc1 (stereo not drawn) | -65
COC(Cc1n[nH]c(=S)n1-c1ccc(Cl)cc1)OC | -45
O=C(NCC1CCCO1)c1csc(Nc2cccc3ccccc23)n1 (stereo not drawn) | -121
O=C(Nc1nc2c(s1)CCCC2=O)c1cnccn1 | -74
Fc1ccc(OCc2nc3ccccc3s2)cc1 | -56
O=C(c1ccc(Br)o1)N1CCc2ccccc21 | -112
COc1ccc(-c2n[nH]c(=S)n2-c2ccc(Br)cc2)cc1OC | -74
Fc1ccc(-c2nc(-c3cnccn3)no2)c(Cl)c1 | -59
Cc1ccn2cc(-c3ccc(O)c(O)c3)nc2c1 | -59
CC(C)Cc1cc(CN2CCC(CO)(Cc3cccc(C(F)(F)F)c3)CC2)[nH]n1 | -34
SMILES | LmPK act
Cc1cc(NC(=O)c2ccoc2C)no1 | -78
CC/C(C)=N/Nc1nc(-c2cc3cccc(OC)c3oc2=O)cs1 | -39
CC1(C)CCN2CCC(C)(C)c3c(O)ccc1c32 | -57
S=c1[nH]nc(-c2cccc3ccccc23)n1-c1cccnc1 | -72
COc1ccc(/C=C/C(=O)c2cc3c(cc2N)OCO3)cc1 | -34
Oc1cc2c(cc1O)C1c3ccc(O)c(O)c3OCC1(O)C2 (stereo not drawn) | -54
COc1cc(/C=C2/C(=O)c3cccc([N+](=O)[O-])c3C2=O)c(Br)cc1O | -93
O=C(NNc1cc(C(F)(F)F)nc2ccccc12)Nc1cccc(Cl)c1 | -30
CCCCc1n[nH]c(=S)n1Cc1ccc(Cl)cc1 | -70
CSc1ccc(/C=N/NC(=O)c2cccc(O)c2)cc1 | -65
Cc1[nH]n(-c2ccc([N+](=O)[O-])cc2)c(=O)c1C=NCCN1CCN(C(=O)c2ccccc2)CC1 | -68
O=C(Nc1ccccc1)Nc1ccc(C(=O)N2CCOCC2)cc1 | -86
O=C(COc1ccc2c(c1)OCO2)Nc1nccs1 | -85
COc1ccc(C2=CC(=O)C=CC2=O)cc1 | -101
CS(=O)(=O)C1=NSC2=NC(=O)/C(=C\c3ccc(OC(=O)c4ccco4)c(Br)c3)C(=N)N21 | -31
C=CCN=C1NN=C(c2ccc3c(c2)OCCO3)CS1 | -84
Fc1ccc(-n2nnc(-c3cnc4ccccc4c3)n2)cc1 | -41
C/C(=N/OC(=O)c1ccccc1)c1oc(C)nc1C | -40
CCOc1ccc(Cc2c(C)[nH]c3ccc(C(=O)O)cc3c2=S)cc1 | -43
O=C1C=CC(=O)N1c1cccc(-c2ccccc2)c1 | -41
CCCCn1c(-c2sccc2C)n[nH]c1=S | -67
c1cn2cc(-c3ccc4c(c3)OCO4)nc2s1 | -50
Cc1cc2c(cc1C)CN(c1ccccc1)C2 | -70
CC(C)N=C1NN=C(c2ccc(F)cc2)CS1 | -59
CC(=O)Oc1ccc(OC(C)=O)c(SCCCCCN2CCOCC2)c1 | -56
SMILES | LmPK act
CCOC(=O)C1=C(CS(=O)(=O)c2ccc(F)cc2)NC(=O)NC1c1ccc(O)c(O)c1 (stereo not drawn) | -41
C/C(=N\NC(=O)c1ccccc1NC(=O)c1ccc(Cl)cc1)c1ccncc1 | -40
CC(C1CC2CCC1C2)n1c(-c2cccs2)n[nH]c1=S (stereo not drawn) | -87
CCn1cc(-c2n[nH]c(=S)n2-c2ccc(C)cc2Br)c(=O)c2ccc(C)nc21 | -83
CN(C)c1ccc(-c2ccccc2)nn1 | -69
CC(=O)C(C(C)=O)c1c(Cl)c(O)c(O)c2c(C(=O)c3ccccc3)coc12 | -68
COc1ccccc1NC(=O)Nc1ccc2c(c1)nc(C)n2C | -60
CN(C(=O)c1ccco1)c1nc2c(s1)CCCC2 | -89
O=C(O)c1ccc(N2Cc3ccccc3C2)cc1O | -62
[O-][n+]1onc2c1CCC(=N/O)/C2=N\Nc1ccccc1 | -31
O=C(N=Nc1c(O)[nH]c2ccccc12)c1ccco1 | -72
COc1ccc(/C=C/C(=O)C2C(=O)C=C(C)OC2=O)cc1O (stereo not drawn) | -75
Cc1ccccc1C(=O)O/N=C(\N)c1ccncc1 | -36
CC(C)S(=O)(=O)c1csc(C(=O)Nc2ccc(F)cc2)c1N | -83
Cc1ccsc1C(=O)Nc1nc2ccccc2[nH]1 | -86
O=C(COC(=O)c1cccnc1Cl)c1ccc(OC(F)F)cc1 | -66
